Assay outcomes as filed in PubChem.
Most compounds without a hit are left out; they make up all but 32% or so of the library.
PostGolgi ctrl – growth inhibition of yeast control strain, primary screen, counter-screen for post-Golgi transport modulator project. inhibition, % at 10 µM. efflux-deficient yeast background strain, growth absorbance A615, 16 h. hit rate 5% among 98,000. AID 738, 2007
CYP2C9 act – human CYP2C9 activators, primary screen, biochemical, luminescence. recombinant CYP2C9, luciferin-H conversion; active compounds read high; factor 1 = untreated enzyme, 0 = blocked. activation factor at 5 µM. hit rate 1.4% among 96,000. AID 1024, 2008;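 active means activation factor of 2 or more for CYP2C9 at a 5 µM dose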;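 further: 0 = sulfaphenazole-blocked wells and 1 = vehicle-only wells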
Target sequence (P11712 whole entry, looked up): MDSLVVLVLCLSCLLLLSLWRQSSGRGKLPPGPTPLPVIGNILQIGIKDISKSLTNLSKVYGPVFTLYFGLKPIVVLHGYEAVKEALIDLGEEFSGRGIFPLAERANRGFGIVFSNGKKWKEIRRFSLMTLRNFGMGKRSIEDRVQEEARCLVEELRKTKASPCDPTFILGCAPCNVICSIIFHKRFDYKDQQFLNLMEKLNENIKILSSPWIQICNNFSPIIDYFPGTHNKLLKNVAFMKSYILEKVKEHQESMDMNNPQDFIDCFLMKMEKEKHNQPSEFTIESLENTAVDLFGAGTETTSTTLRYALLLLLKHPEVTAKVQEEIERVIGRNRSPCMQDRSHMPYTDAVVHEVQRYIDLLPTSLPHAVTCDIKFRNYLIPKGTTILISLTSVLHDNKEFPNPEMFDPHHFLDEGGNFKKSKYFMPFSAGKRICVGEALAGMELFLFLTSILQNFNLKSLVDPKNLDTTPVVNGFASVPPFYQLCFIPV
CYP2C19 inh – blockers of cytochrome P450 2C19 activity – biochemical, luminescence, ADME assay, primary screen. CYP2C19 Supersomes, luciferin-H EGE luminescence, 30 min. P33261. hit rate 21% among 96,000. inhibition, % at 5 µM. AID 778, 2007;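 active means CYP2C19 inhibition above a set limit at 5 µM in the primary screen, cut at about 50% in these data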;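 further: plate controls were negative control wells for no effect and 2.5 mM tranylcypromine positive control for full effect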
CYP2C9 inh – blockers of cytochrome P450 2C9 activity – biochemical, luminescence, ADME assay, primary screen; hit rate 20% among 96,000; inhibition, % at 5 µM; CYP2C9 Supersomes, luciferin-H conversion; P11712; AID 777, 2007;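 active means blocking of liver enzyme CYP2C9 beyond about 50% at 5 µM, limit read from the data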
PostGolgi yeast – phenotypic screen on post-Golgi transport, primary screen; post-Golgi transport phenotypic cell assay; inhibition, % at 10 µM; hit rate 0.9% among 98,000; AID 739, 2007;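 further: yeast cells grown in 1536-well plates; yeast grown about 18 h at 30C before absorbance read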
CYP2C19 activ – human CYP2C19 activators, primary screen, biochemical, luminescence; Cytochrome P450 2C19 (Homo sapiens), P33261; recombinant CYP2C19, luciferin-H EGE luminescence; active compounds read high; 0 = fully inhibited enzyme, 1 = untreated enzyme; activation factor at 5 µM; 96,000 tested, under 10 active; AID 1025, 2008;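 active means activation factor of at least 2 at 5 µM in the primary screen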;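 further: 0 = wells with 2.5 mM tranylcypromine and 1 = vehicle-only wells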
Numbers without * were called inactive; x = no result given. Unless noted, no stated cut-off is given here; in the data, active means inhibition above about 30%; inactive means the rest.

SMILES	PostGolgi ctrl	CYP2C9 act	CYP2C19 inh	CYP2C9 inh	PostGolgi yeast	CYP2C19 activ
CC(=O)C1=C(C)NC(=O)NC1c1cccs1 (centres undefined)	3.8	1.1	7.6	-5.8	11.0	0.9
CC(NC(=O)CCC(=O)NC(C)C1COc2ccccc2O1)C1COc2ccccc2O1 (centres undefined)	-0.1	0.6	42.0	38.5	-4.1	0.6
Cc1nnc(C)n1/N=C/C=C/c1ccccc1	0.5	1	6.6	2.8	0.1	0.9
O=C(c1ccc(F)cc1)N1CCC(O)(c2cccnc2)CC1	9.1	0.8	69.1*	22.0	8.0	0.3
NC(=O)c1cn(-c2ccccc2)nc1-c1cccnc1	4.8	0.7	-2.4	26.5	-0.6	1
O=C(CC1Nc2ccccc2NC1=O)NC1CCCCC1 (centres undefined)	-5.5	2.2*	10.7	-122.4	20.9	0.9
Cc1ccc(S(=O)(=O)N2CCN(S(=O)(=O)N3CCOCC3)CC2)cc1C	13.5	1.1	50.1*	-6.5	-2.2	0.5
CC1CCN(C(=O)CN(c2ccc(Cl)c(C(F)(F)F)c2)S(C)(=O)=O)CC1	6.4	2.3*	75.3*	-133.2	-2.0	0.2
CCOC(=O)Cc1nnc2c(Nc3ccccc3F)nc3nonc3n12	34.4*	0.7	2.2	26.7	-1.0	1
COCCNC(=O)CN(C(=O)Cn1nnc2ccccc21)c1ccc(F)c(Cl)c1	6.9	1.1	56.2*	-5.1	3.4	0.4
O=C(CSc1nc2ccccc2o1)NCc1n[nH]c(=O)c2ccccc12	-0.8	1.5	-12.8	-50.4	0.5	1.1
O=C(NCc1cccnc1)c1cccc2c1C(=O)N(C1CCCCC1)C2	4.0	x	x	x	-6.7	x
O=C(Nc1ccccc1)c1ccc(NCc2cccnc2)c(S(=O)(=O)N2CCOCC2)c1	4.2	0.4	53.7*	55.9*	2.6	0.5
COc1ccccc1NC(=O)c1nnn(Cc2ccccc2)c1NC(=O)C(F)(F)F	7.3	0.3	44.7	71.0*	-8.0	0.6
N#CC1=C(N)N=C(SCc2ccccc2)C(C(N)=O)C12CCCCC2 (centres undefined)	-3.1	1	34.8	4.3	-2.3	0.7
CN(C)c1nc(OCCNC(=O)COc2ccc(Cl)cc2Cl)nc(N2CCOCC2)n1	19.6	0.2	49.8	81.6*	15.7	0.5
Cc1cccc(N(CC(N)=O)S(C)(=O)=O)c1C	6.5	1	-4.8	-2.5	-8.0	1
CCOC(=O)CNC(=O)CSc1nc(N(C)C)nc(N2CCOCC2)n1	3.6	0.8	83.5*	22.1	1.8	0.2
O=C(NC1CCCCC1)N(CCO)Cc1cc2cc3c(cc2[nH]c1=O)OCCO3	-8.3	0.5	2.7	53.2*	9.3	1
COc1ccc(S(=O)(=O)N2CCOCC2)cc1C(C)C	7.8	1.2	6.1	-20.7	10.2	0.9
CC(C)Oc1ccc(C(=O)N2CCCC2C(=O)O)cc1 (centres undefined)	1.9	0.9	-0.8	8.1	-0.8	1
CCCCNS(=O)(=O)c1ccc(NC(=O)c2c(-c3ccccc3Cl)noc2C)cc1	7.2	0	82.6*	100.3*	-5.0	0.2
Cc1cccc(NC(=S)NC2CC3CCC(C2)N3Cc2ccco2)c1 (centres undefined)	9.7	1	-7.7	-4.0	-6.9	1.1
CCCOc1ccc(C(=O)c2nc3c(n2O)CCCC3)cc1	5.2	0.8	5.5	24.1	0.3	0.9
Cc1ccc(C(=O)NC(=S)Nc2ccccc2C(F)(F)F)cc1	4.0	1.4	8.4	-37.4	2.5	0.9
SMILES	PostGolgi ctrl	CYP2C9 act	CYP2C19 inh	CYP2C9 inh	PostGolgi yeast	CYP2C19 activ
COc1ccc(-c2cc(C(F)(F)F)nc(S(C)(=O)=O)n2)cc1	61.6*	0.6	5.0	42.1	68.3*	0.9
O=c1nc(-c2ccccc2)c2ccccc2[nH]1	59.4*	0.9	6.1	5.6	0.2	0.9
Cn1c(=O)c2c(nc(Oc3ccc4ccccc4c3)n2C)n(C)c1=O	0.9	0.8	22.4	19.4	-0.6	0.8
CCOC(=O)c1nnn(-c2nc(OC)nc(N3CCCC3)n2)c1-c1ccccc1	22.3	0.5	67.9*	53.0*	-2.6	0.3
Cn1c(=O)c2c(nc(CN3CCN(C(=O)c4ccco4)CC3)n2Cc2ccc(Cl)cc2)n(C)c1=O	18.8	0.8	11.5	23.1	5.0	0.9
COc1ccccc1-n1nc(C(=O)Nc2ccc3c(c2)OCO3)c2ccccc2c1=O	3.9	1	7.5	2.4	-0.9	0.9
C=C(C)COc1ccc(-c2nc(N)ncc2Oc2ccc(OC)cc2)c(O)c1	10.9	0.8	18.6	21.9	-8.0	0.8
CCC(=O)Nc1cccc(C(=O)/C=C/c2cc(Br)ccc2OC)c1	80.6*	1.1	62.4*	-11.1	4.5	0.4
O=C(/C=C/c1ccccc1)N1CCN(c2ccc([N+](=O)[O-])c(N3CCOCC3)c2)CC1	2.9	0.3	42.4	71.5*	-4.7	0.6
Cc1cc(=O)oc(C)c1C(=O)n1nc(C)c2c1C[C@@H]1[C@H]2C1(C)C	24.0	0.4	31.4	61.9*	13.2	0.7
CC(/C=C/c1ccc2c(c1)OCO2)=N\NC(=O)COc1ccccc1C	9.9	0.9	2.1	11.0	-0.3	1
COc1ccccc1CNC(=O)COc1ccccc1OC	7.4	3.4*	97.2*	-240.8	-1.4	0
COc1ccc2cc(C(c3nnnn3Cc3ccccc3)N3CCCCCC3)c(=O)[nH]c2c1 (centres undefined)	x	0.3	69.5*	70.3*	x	0.3
Cc1ccnc(N2C(=O)c3cccc4c([N+](=O)[O-])ccc(c34)C2=O)c1	53.4*	1.1	29.4	-7.5	105.1*	0.7
CCCS(=O)(=O)c1c(S(=O)(=O)CCC)c2cnccn2c1C(=O)c1ccc(Cl)cc1	7.4	0.9	2.0	6.2	7.5	1
CCOC(=O)Cc1nnc(NC(=O)CC)s1	4.2	1.1	-3.8	-5.8	-5.7	1
COc1ccc(CC(NC(C)=O)C(=O)NC2CCN(C(=O)Nc3ccc(Cl)cc3)CC2)cc1OC (centres undefined)	16.3	0.9	5.3	10.3	4.7	0.9
COc1cccc(-n2c(C)c(C(C)=O)c(C(C)=O)c2C)c1	0.6	0.2	77.0*	78.4*	0.8	0.2
Cc1ccc(-n2nc3ccc(NC(=O)c4ccc5c(c4)OCO5)cc3n2)cc1	5.9	0.8	5.5	17.2	-4.3	0.9
Cc1cc(NC(=O)C2CCCCC2C(=O)O)no1 (centres undefined)	11.4	1.2	-13.9	-21.8	-0.7	1.1
Cc1onc(-c2ccccc2Cl)c1C(=O)Nc1ccc(S(=O)(=O)NCC2CCCO2)cc1 (centres undefined)	7.7	0.3	29.2	67.0*	5.4	0.7
COc1ccc(-c2cc(C#N)nc(N3CCNCC3)n2)cc1	6.3	1	-6.4	2.7	-0.9	1.1
